Test results published in PubChem BioAssay (NCATS).
Records with an inconclusive call do not appear. A number with no mark means an inactive call. Activity calls are given as the source filed them. Calls come from the whole dose curve; as a rule, active = well fitted inhibition curve with a large enough effect; inconclusive = small, poorly fitted or top-dose-only effect; inactive = flat fitted curve, though single readings scatter.

Tested on: KB-3-1
Test: Cytotoxic Profiling of Annotated Libraries Using Quantitative High-Throughput Screening (AID 1296008); note: nearly all actives have a fitted effect of over 60% in size
Settings: Five cell lines viability, CellTiter-Glo ATP luminescence, 48-72 h; max response: stronger effect = lower value
Procedure, shortened: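 Compounds were pin-transferred onto cells and incubated 48 or 72 hr at 37 degree Celsius, 95% humidity. CellTiter-Glo was added, plates sat 10 min at room temperature, then ATP-coupled luminescence was imaged as the viability read-out.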
% is set by controls: 0 for no effect and ±100 for the full control effect.

Structure (SMILES)	max response [%]	outcome
CC1(C)C[C@H]2C3=CCC4[C@@]5(C)CC[C@H](O[C@H]6O[C@H](C(=O)O)[C@@H](O)[C@H](O)[C@H]6O[C@H]6O[C@H](CO)[C@@H](O)[C@H](O)[C@H]6O[C@@H]6O[C@H](CO)[C@@H](O)[C@H](O)[C@H]6O)[C@](C)(CO)C5CC[C@@]4(C)[C@]3(C)CC[C@@]2(C)[C@H](O[C@@H]2OC[C@H](O)[C@H](OC3O[C@H](CO)[C@@H](O)[C@H](O)[C@H]3O)[C@H]2O)[C@@H]1O (stereo not given in full)	9.85	–
COc1cc(C[C@H]2COC(=O)[C@@H]2Cc2ccc(O)c(OC)c2)ccc1O	-4.79	–
O=C(OCc1cccc(O)c1O[C@@H]1O[C@H](CO)[C@@H](O)[C@H](O)[C@H]1O)C1(O)C(=O)C2C=CC1C1C=CC(=O)C(O)(C(=O)OCc3cccc(O)c3O[C@@H]3O[C@H](CO)[C@@H](O)[C@H](O)[C@H]3O)C21 (stereo not given in full)	–	inactive
CC(=O)NC(CCC(=O)O)C(=O)NCCc1ccc(O)cc1 (stereo not given)	–	inactive
CC(=O)O[C@@H]1C[C@]2(C)[C@@]3(CCC4[C@@]5(C)CC[C@H](O[C@@H]6O[C@H](C(=O)O)[C@@H](O)[C@H](O[C@@H]7O[C@H](CO)[C@H](O)[C@H](O)[C@H]7O[C@@H]7O[C@@H](C)[C@H](O)[C@@H](O)[C@H]7O[C@@H]7OC[C@](O)(CO)[C@H]7O)[C@H]6O[C@@H]6O[C@H](CO)[C@H](O)[C@H](O)[C@H]6O)C(C)(C)C5CC[C@]42C)O[C@@H](O)[C@]12C3CC(C)(C)[C@@H](OC(=O)/C=C/c1ccc(O)c(O)c1)[C@@H]2OC(=O)/C=C/c1ccccc1 (stereo not given in full)	–	inactive
CC1CCC2C(C)(C)CC(C)(CO)C2(O)C1C(=O)O (stereo not given)	9.23	–
C=C1C[C@@]23CC[C@@H]4[C@](C)(C(=O)O)CCC[C@@]4(C)C2=CC[C@H]1C3	4.16	–
CCOc1nc2cccc(C(=O)O)c2n1Cc1ccc(-c2ccccc2-c2noc(=O)[nH]2)cc1	–	inactive
C/C=C(\C)C(=O)OC[C@H]1O[C@H](O[C@H]2O[C@H](CO)[C@@H](OC(=O)/C(C)=C/C)[C@H](O)[C@H]2O[C@@H]2O[C@H](CO)[C@@H](O)[C@H](O)[C@H]2O)[C@H](O[C@@H]2O[C@H](CO)[C@@H](O)[C@H](O)[C@H]2O)[C@@H](O)[C@@H]1O	8.89	–
CCNC(=O)CCC/C=C\C[C@@H]1[C@@H](/C=C/C(O)CCc2ccccc2)[C@@H](O)C[C@@H]1O (stereo not given in full)	9.15	–
C=C(C)C(=O)O[C@H]1C[C@@](C)(OC(C)=O)[C@@]2(O)CC[C@@](C)(O)[C@H](OC(C)=O)[C@@]23OC(=O)C(COC)=C13	6.06	–
CC(=O)O[C@@H]1[C@H]2[C@@H](OC(=O)c3ccccc3)[C@@H](C)C[C@]2(O)[C@H](OC(C)=O)[C@@]2(C)[C@@H]3CC(C)(C)C(=O)[C@]3(OC(C)=O)C[C@@]12C	–	inactive
C=CC(C)(CC/C=C(\C)CC/C=C(\C)CC(O)/C=C(\C)C(=O)O)O[C@@H]1O[C@H](CO)[C@@H](O)[C@H](O)[C@H]1O[C@@H]1O[C@H](CO)[C@@H](O)[C@H](O)[C@H]1O (stereo not given in full)	5.27	–
C/C=C(\C)C(=O)O[C@@H](C)[C@H]1CC[C@]2(O)C3CCC4C[C@@H](OC5CC(OC)C(OC6CC(OC)C(OC7CC(OC)C(OC8OC(C)C(OC9OC(CO)C(O)C(O)C9O)C(OC)C8O)C(C)O7)C(C)O6)C(C)O5)CC[C@]4(C)C3[C@H](O)[C@@H](O)[C@]12C (stereo not given in full)	–	inactive
CC1(C)CC(=O)N(CCCCN2CCN(c3ncccn3)CC2)C(=O)C1	4.21	–
C[C@@H]1CC[C@]2(C(=O)O)CC[C@]3(C)C(=CCC4[C@]5(C)C(CC[C@]43C)C(C)(C)[C@@H](O)[C@H](O)[C@@H]5O)C2[C@]1(C)O (stereo not given in full)	–	inactive
O=C(COc1ccc(Cl)cc1)NC1CCC(NC(=O)COc2ccc(Cl)cc2)CC1 (stereo not given)	-4.12	–
O=C(O)CCc1cccc(O[C@@H]2O[C@H](CO)[C@@H](O)[C@H](O)[C@H]2O)c1O	–	inactive
OC[C@H]1O[C@@H](OC(CCCCc2ccc(O)cc2)CCc2ccc(O)cc2)[C@H](O[C@@H]2OC[C@](O)(CO)[C@H]2O)[C@@H](O)[C@@H]1O (stereo not given in full)	–	inactive
COc1cc2c(cc1OC)CN(C(=O)[C@@H](NCc1ccncc1)C(C)(C)C)CC2	5.18	–
